Bioassay records (PubChem BioAssay)
Compounds with a hit are over-represented: about 10% of the library has one in this group of screens.
Luciferase inh – Photinus pyralis luciferase inhibition; P08659; purified P. pyralis luciferase, luminescence, biochemical; Potency, µM (series often up to 115 µM), actives largely listed as inhibitors; actives 2.5% (n = 76,000); also: nearly all actives have a fitted effect of over 65% in size
Target sequence (P08659 whole entry, looked up): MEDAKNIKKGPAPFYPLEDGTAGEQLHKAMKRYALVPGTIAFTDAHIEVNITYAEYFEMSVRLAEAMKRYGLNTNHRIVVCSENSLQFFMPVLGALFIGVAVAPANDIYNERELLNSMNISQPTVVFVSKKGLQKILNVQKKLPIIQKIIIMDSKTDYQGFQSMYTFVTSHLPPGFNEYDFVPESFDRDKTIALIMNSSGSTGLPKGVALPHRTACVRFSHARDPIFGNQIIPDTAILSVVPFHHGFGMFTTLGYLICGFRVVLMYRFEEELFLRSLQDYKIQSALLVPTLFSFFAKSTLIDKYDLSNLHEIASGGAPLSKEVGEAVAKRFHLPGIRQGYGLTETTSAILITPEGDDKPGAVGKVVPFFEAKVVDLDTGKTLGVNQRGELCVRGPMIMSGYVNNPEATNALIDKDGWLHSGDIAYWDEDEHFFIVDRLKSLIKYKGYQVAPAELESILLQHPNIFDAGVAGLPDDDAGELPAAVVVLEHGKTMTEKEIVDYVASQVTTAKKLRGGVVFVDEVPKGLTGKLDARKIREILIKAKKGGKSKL
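Purified P. pyralis luciferase (10nM final) in 50mM Tris acetate pH 7.5, 10mM Mg acetate, 0.01% Tween-20, 0.05% BSA with 10uM D-luciferin and 10uM ATP. Compounds titrated qHTS. Luminescence imaged on CCD.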
3T3 cytotox – NIH 3T3 cell cytotoxicity. NIH 3T3 viability, CellTiter-Glo ATP luminescence, 48-72 h. Potency, µM (top dose mostly 96.7 µM), for inactives: at the top dose activity change, negative = cytotoxicity, actives largely listed as inhibitors. actives 4.3% (n = 94,000). AID 1345082; also: nearly all actives have a fitted effect of over 55% in size
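Cytotoxicity was measured by CellTiter-Glo ATP luminescence after 48 or 72 h compound exposure at 37 °C. Mouse NIH 3T3 fibroblasts were seeded at 400 cells/well and dosed by 23 nL pin transfer.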
NPR1 antag – antagonists of human natriuretic peptide receptor Npr1 | P16066 | HEK293 hNpr1 GloSensor cGMP, ANP-stimulated luminescence | Potency, µM (series often up to 46.3 µM), for inactives: top-dose activity change, negative = inhibition, most hits filed as inhibitors | actives 1.6% (n = 76,000); calls by dose curve; also: nearly all actives have a fitted effect of over 60% in size
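HEK293 cells stably expressing human Npr1 and cGMP GloSensor pGS-40F, loaded 2 h with 2% GloSensor reagent, given compound 30 min at room temperature. Luminescence read before and 20 min after 0.1 nM hNppA.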
GPT2 inh – blocks human glutamate pyruvate transaminase 2; Q8TD30; Recombinant GPT2, coupled pyruvate oxidase/HRP Amplex Red fluorescence; Potency, µM (highest dose often 57.7 µM), for the others: at the highest dose activity change, negative = inhibition, usual class: inhibitors; actives 0.25% (n = 100,000); AID 1671188; also: nearly all actives have a fitted effect of over 60% in size
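Recombinant GPT2 (10ng/uL) with 250uM a-KG and 2mM L-alanine, 30 min at room temperature, in HEPES pH 7.5 buffer. Pyruvate detected by pyruvate oxidase/HRP/Amplex Red fluorescence after 30 min in the dark; AOA (50uM) as positive control.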
HEK cytotox – cytotoxic compounds in HEK 293 cells; HEK 293 viability, ATP luminescence (CellTiter-Glo), 48-72 h; Potency, µM (titrated, usually from 115 µM), for the others: at the top dose activity change, negative = cytotoxicity, hits mostly inhibitors; actives 6.6% (n = 94,000); AID 1345083; also: nearly all actives have a fitted effect of over 60% in size
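ATP-coupled CellTiter-Glo luminescence served as viability read-out, recorded 10 min after reagent addition at room temperature. HEK 293 cells, 250 cells/well, had been incubated with pintool-transferred compound for 48 or 72 hr at 37 degree Celsius.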
The depositor's hits bear a star; i = inactive; u = inconclusive; x = no result given; ! = not active in a repeat; [ ] = remark or other dose. Unless noted, calls follow the shape of the dose curve; as a rule, active = well fitted curve in the direction sought with a large enough effect; inconclusive = small, poorly fitted or top-dose-only effect, or another doubt; inactive = no such curve, though single readings can be large; an effect the other way counts as inactive or inconclusive. % is scaled to controls: 0 for no effect and ±100 for the full control effect; potency is read from the fitted curve at half-maximal effect.

SMILES | Luciferase inh | 3T3 cytotox | NPR1 antag | GPT2 inh | HEK cytotox
O=C(COc1ccccc1)N[C@H]1CO[C@H]2[C@@H]1OC[C@@H]2n1cc(CC2CCCCC2)nn1 | i | 40µM* | 6%[70.6 µM] | -8%[88.5 µM] | -11%[172 µM]
CCCNC(=O)N1CCOC[C@H](Oc2ccccc2)C1 | i | i | 5%[70.6 µM] | i | i
COc1ccc(C(=O)N2CCCOCCNC(=O)[C@@H]3CCCC[C@@H]32)c(OC)n1 | i | -14% | -10% | u | u
COc1ccc(C(=O)NCCC2CCN(C(=O)Nc3ccc(C)c(F)c3)CC2)cc1 | 3.5µM* | u | -25% | 3% | -23%
O=C(c1ccc(F)cc1F)N1CCN(c2cc(-c3ccccc3)[nH]n2)CC1 | i | -27% | -2% | -5% | u
COc1ccccc1-c1ccc(CN2CCCCC2C(=O)NCc2ccccc2)cc1 (stereo not given) | x | u | x | x | 32µM*
CN1CCCC2(C1)CN(Cc1cccnc1)c1ccc(C(=O)Nc3ccc(F)cc3)cc12 (stereo not given) | i | u | 3%[70.6 µM] | -2%[88.5 µM] | u
O=C1COc2ccc(-c3ccccc3)nc2CN1Cc1ccccc1 | i | u | -16%[70.6 µM] | i | 112µM*
CCOC(=O)C1(Cc2ccccc2F)CCCN(C(=O)CCc2c[nH]c3ccccc23)C1 (stereo not given) | i | u | u | -15% | 35µM*
COc1ccc(-c2noc(-c3ccc(N4CCCOCC4)nc3)n2)cc1 | u | u | u | i | u
COc1ccc2c(C)c(C(=O)N3CCOC(c4ccc(F)cc4)C3)oc2c1 (stereo not given) | i | u | -14% | -33% | u
CCN1C(=O)C2CC3(CCN(C(=O)c4cnccn4)CC3)CN2C1=O (stereo not given) | i | -5% | 5% | i | -1%
O=C(NCc1ccc2c(c1)OCO2)c1nc2cccnc2n(Cc2ccccc2)c1=O | x | u | x | 2% | 79µM*
COC(=O)CNC(=O)c1nc2cccnc2n(C2CCCC2)c1=O | x | -32%[138 µM] | x | i | -12%[172 µM]
COc1cc(O)c2c(c1)C1(OC2=O)C(C)=CC(=O)C1O (stereo not given) | x | x | x | i | x
Cc1ccc([S+](=O)([O-])N2CCC(C(=O)N3CCCC(c4nc5ncccc5[nH]4)C3)CC2)cc1 (stereo not given) | x | u | x | i | 28µM*
CNC(=O)N1CCCN(C)c2ccccc21 | i | i | -1% | i | i
O=C(Nc1ccc2n(c1=O)C[C@H]1C[C@@H]2CN(C(=O)Nc2ccc(F)cc2)C1)c1ccccc1 | i | 22µM* | 1% | i | -6%
Cc1ccc2c(C)c(C(=O)N(C)CCOc3ccccc3)oc2c1C | 40µM* | -17% | 1% | u | u
O=C(Nc1ccc(-c2cccc(F)c2)cc1)C1CCCN1Cc1cnc[nH]1 (stereo not given) | u | u | -16% | 4% | -62%
CC(C)c1cccc(NC(=O)CN2C(=O)NC(c3ccccc3Cl)C3=C2COC3=O)c1 (stereo not given) | u | u | -23% | i | 40µM*
CC(=O)Nc1ccccc1-c1c(C)nn2c1N(C(=O)Cc1ccc(Cl)cc1)CCC2 | i | u | -2%[70.6 µM] | -19%[88.5 µM] | -5%[172 µM]
CN1C(=O)C2(CCN(C(=O)c3cccc(Br)c3)C2)c2ccccc21 (stereo not given) | i | u | -15% | i | 35µM*
O=c1n(-c2cccc(Cl)c2)nc2n1CCN(Cc1ccccc1)C2 | x | u | x | 3% | u
c1csc(CN2Cc3[nH]cnc3C[C@H]2c2nc(-c3ccc4ccccc4c3)no2)c1 | i | u | -24%[70.6 µM] | 2%[88.5 µM] | 50µM*
SMILES | Luciferase inh | 3T3 cytotox | NPR1 antag | GPT2 inh | HEK cytotox
O=c1n(-c2ccc(F)cc2F)nc2n1CCN([S+](=O)([O-])c1ccccc1)C2 | i | 1% | -3% | 4% | -10%
Cn1nc(C(=O)N2CC[C@@](C)(O)[C@@H](O)C2)cc1-c1cccs1 | i | -7% | 2% | i | -3%
O=C(NC1CCN(c2ccc3nnc(-c4ccccc4)n3n2)CC1)c1ccccc1F | x | -24% | x | x | u
COc1c(F)cccc1C(=O)N1CCc2onc(-c3ccccc3F)c2C1 | i | u | u | -1% | u
CNC(=O)c1cccc2c1CCN2C(=O)Nc1ccc(F)cc1 | 0.71µM* | -28% | 11µM* | i | -10%
Cc1nn(-c2ccccn2)c(C)c1[C@@H]1C=C[C@@H](NC(=O)NCc2ccccc2)C1 | u | u | -26%[70.6 µM] | 3%[88.5 µM] | u
Cn1cc(-c2ccc3c(n2)CN(Cc2ccccc2)C(=O)CO3)cn1 | i | 40µM* | -4%[70.6 µM] | 5%[88.5 µM] | u
COc1ccc(F)cc1-c1cccc(C(=O)NCC(=O)NCCc2cccc(F)c2)c1 | x | u | x | x | 40µM*
O=C1c2cnc(-c3cc(F)cc(F)c3)nc2OCCN1Cc1ccccc1 | 45µM* | u | -8%[70.6 µM] | i | u
Cc1noc(C)c1[S+](=O)([O-])NC1CCN(Cc2cccc(-c3cccs3)c2)CC1 | x | 40µM*! | x | 4% | 22µM*!
COC(=O)C1=CN(CC(=O)Nc2ccccc2)S(=O)(=O)N=C1C | i | i | 1% | 2% | 4%
COc1ccc2[nH]cc(CCNC(=O)CN3CCCc4nc(C5CC5)ncc4C3=O)c2c1 | i | -11% | -1% | i | -27%
O=C(CC1CCCCC1)NC(Cc1ccccc1)C(=O)N1CCN(c2ccccn2)CC1 (stereo not given) | i | u | -3% | u | u
COc1cccc(CN2CCc3c(cc(C(=O)Nc4cc(OC)cc(OC)c4)n3C)C2)c1 | u | u | 7% | i | u
CCOc1ccc(-c2cc3c(=O)n(CCNC(=O)c4ccoc4)ccn3n2)cc1 | 20µM* | -25% | -5% | i | 45µM*
COc1cccc(C(=O)NCCC2CCN(C(=O)Nc3cccc(F)c3)CC2)c1 | i | u | 0% | -17% | -23%
CC(C)C[C@@H]1N[C@H](C(=O)NCCN(C)C)Cc2c[nH]c3cccc1c23 | i | 56µM* | 1%[70.6 µM] | i | 100µM*
COc1ccc(C(=O)N2CCC(Oc3ccc(-c4noc(C(C)C)n4)cc3)C2)cc1 (stereo not given) | i | u | u | -11% | 40µM*
